# Assay outcomes deposited in PubChem BioAssay by National Center for Advancing Translational Sciences (NCATS).
# Compounds with a hit are over-represented: about 0.31% of the library has one in this group of screens.
# TRPML1 agonist: qHTS for Agonists of the Human Mucolipin Transient Receptor Potential 1 (TRPML1); Mucolipin-1 (Homo sapiens), Q9GZU1; TRPML1-expressing cells, Ca2+ dye fluorescence, FDSS; activation, % (test concentration not listed); 410,000 compounds, 0.12% hits; AID 624414, 2012; in the data active = activation above about 50%; inconclusive = mostly about 30% to 49%; also: 0% is about no effect
#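 Agonist activity was taken from a 110 s kinetic Ca2+ dye read on the FDSS after pinning compounds onto TRPML1-DL cells. The cells were seeded at 1,500/well with Tet inducer, incubated about 16 h, then dye-loaded at room temperature.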
# TRPML1 blocker: qHTS for Inhibitors of the Human Mucolipin Transient Receptor Potential 1 (TRPML1); activity change, negative = inhibition, % (concentration not given with the values); Mucolipin-1 (Homo sapiens), Q9GZU1; TRPML1-inducible cells, Ca2+ dye fluorescence, FDSS; hits give low values; inhibition of EC80 agonist-evoked calcium signal; 390,000 compounds, 0.02% hits; in the data active = activity change below about -50%; inconclusive = between about -30% and that limit;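 also: stimulus is agonist 54-4 at its EC80 concentration; % is scaled to controls: 0 for no effect and ±100 for the full control effect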
#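 Tet-induced TRPML1-DL cells loaded with Ca8 no-wash calcium dye were read kinetically on FDSS. Compound addition was followed by EC80 agonist 54-4 (4 uM final); inhibition was read over 110 s.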
# TRPV1 PAM: HTS Assay for Compounds that Act as Potentiators of the Vanilloid Receptor 1 | AID 540277, 2011 | 320,000 compounds, 0.02% hits | potentiation, % at 8.33 µM | TRPV1-expressing cells, Fluo-8 calcium influx, capsaicin EC20 potentiation; in the data active = potentiation above about 80%; inconclusive = between about 30% and that limit; also: 0% is about no effect
#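 Fluo-8 calcium influx in TRPV1-expressing cells, kinetic read (ex 480/em 520 nm). Compound added and read 3 min for agonist activity, followed by capsaicin at EC20 final and 2 min further read for enhancement.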
# TRPV1 agonist: HTS Assay for Compounds that Act as Agonists of the Vanilloid Receptor 1. TRPV1-expressing cells, Fluo-8 calcium influx, agonist mode. activation, % at 8.33 µM. 320,000 compounds, 0.19% hits. AID 540275, 2011; in the data active = activation above about 80%; inconclusive = between about 30% and that limit; also: 0% is about no effect
#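 Fluo-8 calcium influx in TRPV1-expressing cells, kinetic read (ex 480/em 520 nm). Compound added and read 3 min for agonist activity, followed by capsaicin at EC20 final and 2 min further read for enhancement.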
# * marks the source's active call; other numbers are inactive results; ? = inconclusive; · = no result given.
SMILES,TRPML1 agonist,TRPML1 blocker,TRPV1 PAM,TRPV1 agonist
Cc1cc(/C=C/c2cccc3sc(C)[n+](CCCCI)c23)ccc1N(CCCl)CCCl,13.5,·,·,·
CCOC(=O)C1CCCN(c2ccc([N+](=O)[O-])c3nonc23)C1 (stereo unspecified),88.5*,-6.3,-9.8,105.1*
CC1CCCN(c2ccc(C(=O)N3CCC4(CC3)OCCO4)cc2[N+](=O)[O-])C1 (stereo unspecified),-0.4,-3.2,-9.1,?
CCN(CC)c1ccc(/C=C/[N+](=O)[O-])cc1,70.9*,1.3,-6.3,?
O=C(CN1CCCC2CCCCC21)c1ccc(I)cc1 (stereo unspecified),-0.5,·,·,·
O=C(CCCN1CCC2(CC1)C(=O)NCN2c1ccccc1)c1ccc(F)cc1,75.7*,21.0,-4.7,18.0
COc1cc(CNCCc2ccc3c(c2)OCO3)ccc1O,1.0,13.9,-13.4,2.4
Cc1c(C(c2ccc(Cl)cc2Cl)c2c(O)c3ccccc3oc2=O)c(=O)n(-c2ccccc2)n1C (stereo unspecified),0.9,21.6,82.5*,-3.9
CC(=O)NCC(N)C(=O)c1ccc(Cl)c(Cl)c1 (stereo unspecified),-0.6,·,·,·
CCCCCCCCC(=O)NCc1ccc(O)c(OC)c1,2.3,-5.1,4.5,104.8*
CCCCn1nnnc1C(C1CC1)N1CCC2(CC1)C(=O)NCN2c1ccccc1 (stereo unspecified),1.5,·,·,·
O=C1/C(=C/c2ccc(N(CCCl)CCCl)cc2)Cc2ccccc21,73.4*,·,·,·
